Compounds with a hit are over-represented: about 2.4% of the library has one in this group of screens.
FEN1 inhibitor – blocks human flap endonuclease 1; P39748; Recombinant FEN1 flap cleavage, fluorescence, 15 min; Potency, µM (doses to about 114 µM), without a hit: at the top dose activity change, negative = inhibition, usual class: inhibitors; 390,000 compounds, 0.35% hits; AID 588795; also: % is scaled to controls: 0 for no effect and ±100 for the full control effect; nearly all actives have a fitted effect of over 65% in size
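Steps: FEN1 (10 nM) dispensed; compound added by pin tool; 15 min at room temperature; substrate added to 50 nM final; reads at 0 min and 15 min; data normalized and fitted (four-parameter Hill).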
WRN inhibitor – inhibitors of human WRN helicase | Q14191 | WRN helicase unwinding, fluorescent forked duplex, kinetic | Potency, µM (highest dose often 114 µM), for inactives: at the top dose activity change, negative = inhibition, usual class: inhibitors | 360,000 compounds, 0.46% hits | AID 651768; also: % is scaled to controls: 0 for no effect and ±100 for the full control effect; nearly all actives have a fitted effect of over 55% in size
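Kinetic red-fluorescence monitoring (525/598 nm) tracks WRN helicase activity after 100 nM fluorophore-quencher forked duplex and 2 mM ATP are added to 20 nM enzyme pretreated 15 min at room temperature with compound.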
Pol beta inh – DNA polymerase beta (human) inhibition; P06746; Pol beta primer extension/strand displacement, fluorescence kinetic; Potency, µM (doses to about 114 µM), for inactives: top-dose activity change, negative = inhibition, usual class: inhibitors; 340,000 compounds, 1.3% hits; also: % is scaled to controls: 0 for no effect and ±100 for the full control effect
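Pol beta (10 nM) and compounds were preincubated 15 min at room temperature, then 50 nM substrate (final) started primer extension/strand displacement. Reads were taken at 0 and 10 min; concentration-response data were fitted to a four-parameter Hill equation.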
POLK inh – DNA polymerase kappa (human) inhibition; Q9UBT6; purified Pol kappa, fluorescent DNA synthesis assay, 10 min; Potency, µM (titrated, usually from 107 µM), for inactives: at the highest dose activity, negative = inhibition, hits mostly inhibitors; 400,000 compounds, 0.53% hits; AID 588579; also: % is scaled to controls: 0 for no effect and ±100 for the full control effect
Target sequence (Q9UBT6 whole entry, looked up): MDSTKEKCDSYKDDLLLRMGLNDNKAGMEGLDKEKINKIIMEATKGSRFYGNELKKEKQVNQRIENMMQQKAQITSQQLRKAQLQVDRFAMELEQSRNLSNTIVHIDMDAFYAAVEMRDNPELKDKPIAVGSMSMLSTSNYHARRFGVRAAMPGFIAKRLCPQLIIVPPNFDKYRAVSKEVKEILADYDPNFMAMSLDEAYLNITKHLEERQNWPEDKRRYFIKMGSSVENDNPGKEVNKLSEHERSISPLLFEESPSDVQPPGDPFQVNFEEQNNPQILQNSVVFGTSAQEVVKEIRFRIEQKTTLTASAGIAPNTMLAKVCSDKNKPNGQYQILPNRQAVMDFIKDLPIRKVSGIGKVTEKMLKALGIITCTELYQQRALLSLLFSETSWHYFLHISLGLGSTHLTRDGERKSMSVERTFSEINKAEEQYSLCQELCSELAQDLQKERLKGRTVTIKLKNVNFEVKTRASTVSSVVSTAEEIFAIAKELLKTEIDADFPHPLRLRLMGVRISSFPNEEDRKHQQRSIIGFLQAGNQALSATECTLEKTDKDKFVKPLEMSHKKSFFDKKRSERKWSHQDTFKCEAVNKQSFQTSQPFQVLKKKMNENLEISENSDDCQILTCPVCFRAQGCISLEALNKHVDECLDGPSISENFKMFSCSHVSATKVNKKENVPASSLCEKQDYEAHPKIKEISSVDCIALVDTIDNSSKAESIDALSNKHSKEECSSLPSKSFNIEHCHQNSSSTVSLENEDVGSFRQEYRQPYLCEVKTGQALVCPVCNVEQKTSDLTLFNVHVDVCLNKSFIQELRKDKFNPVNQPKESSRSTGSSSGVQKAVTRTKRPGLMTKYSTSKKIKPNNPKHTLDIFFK
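Pol kappa 10 nM + cpd, 15 min RT; start w/ substrate 50 nM final; fluorescence kinetic read, 0 and 10 min. Neg ctrl: buffer, no enzyme.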
POLH inh – DNA polymerase eta (human) inhibition | 390,000 compounds, 1.2% hits | recombinant Pol eta, fluorescent DNA replication assay | Q9Y253 | Potency, µM (top dose mostly 114 µM), for inactives: at the top dose activity change, negative = inhibition, actives largely listed as inhibitors | AID 588591; also: % is scaled to controls: 0 for no effect and ±100 for the full control effect
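Fluorescent replication assay: 50 nM final substrate added after a 15 min room-temperature compound preincubation with 10 nM enzyme. Signal taken at 0 min and again at 10 min.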
Pol iota inh – inhibitors of human DNA polymerase iota; Q9UNA4; Pol iota fluorescent replication assay, 10 min; Potency, µM (titrated, usually from 115 µM), for the others: at the top dose activity, negative = inhibition, actives largely listed as inhibitors; 390,000 compounds, 1% hits
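Pol iota at 10 nM preincubated 15 min with compounds at room temperature; reaction started with fluorescent substrate, 50 nM final. Fluorescence read kinetically at 0 and 10 min; buffer-only wells as negative control.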
* hit, by the source's call; [ ] = dose if it differs, or a comment. Calls follow the shape of the dose curve; as a rule, active = well fitted curve in the direction sought with a large enough effect; inconclusive = small, poorly fitted or top-dose-only effect, or another doubt; inactive = no such curve, though single readings can be large; an effect the other way counts as inactive or inconclusive. Potency is read from the fitted curve at half-maximal effect.

Screening Cc1ccc2occ(C3N[C@H](C(=O)O)CS3)c(=O)c2c1 (stereo partly specified) returned FEN1 inhibitor 0%, WRN inhibitor -29%, Pol beta inh 4%, POLK inh -9%, POLH inh inconclusive and Pol iota inh 10µM*.
`Cc1cccc(N(Cc2cc(=O)[nH]c3ccccc23)C(=O)CCl)c1` gave FEN1 inhibitor -21%, WRN inhibitor -5%[11.6 µM], Pol beta inh inconclusive, POLK inh -6%, POLH inh 45µM* and Pol iota inh inconclusive.
O=C(/C=C/c1c(Cl)cccc1Cl)N1CCOCC1 was read as FEN1 inhibitor 21%, WRN inhibitor 1%, Pol beta inh 28%, POLK inh -13%, POLH inh -4% and Pol iota inh 19%.
`O=C(CCC(=O)N1CCN(c2ccccn2)CC1)c1ccc(Cl)s1` gave FEN1 inhibitor 8%, WRN inhibitor -19%, POLK inh 0%, POLH inh 14µM* and Pol iota inh inconclusive.
O=C(COC(=O)c1cccnc1Cl)NCc1ccco1 was read as FEN1 inhibitor 0%, WRN inhibitor inconclusive, Pol beta inh 16µM*, POLK inh -42%, POLH inh inconclusive and Pol iota inh inconclusive.
For CC(=O)C1(O)Cc2c(O)c3c(c(O)c2C(OC2CC(N)C(O)C(C)O2)C1)C(=O)c1c(O)cccc1C3=O (stereo unspecified) the results were FEN1 inhibitor inconclusive, POLK inh 7.1µM* and Pol iota inh inconclusive.
For COC(=O)c1c(NC(=O)c2cc(=O)c3ccc(C)c(C)c3o2)sc2c1CCCC2 the results were FEN1 inhibitor 29%, Pol beta inh 40%, POLK inh 11%, POLH inh 1% and Pol iota inh 8%.
For COc1ccc(Nc2nc(N3CCCCC3)c3ccccc3n2)cc1 the results were FEN1 inhibitor -10%, WRN inhibitor -4%[57.1 µM], Pol beta inh 12%, POLK inh -17%, POLH inh -13% and Pol iota inh 11%.
For CCc1noc(-c2ccc(N3CCCCC3C)c([N+](=O)[O-])c2)n1 (stereo unspecified) the results were FEN1 inhibitor -4%, Pol beta inh -15%, POLK inh -3%, POLH inh -17% and Pol iota inh 10%.
Screening O=c1[nH]sc2ccccc12 returned FEN1 inhibitor inconclusive, WRN inhibitor 32µM*, Pol beta inh 0%, POLK inh 0%, POLH inh -2% and Pol iota inh 25µM*.
COc1ccc(NC(=O)N2CC[C@@]3(CCCN(C(=O)c4ccc(OC)cc4)C3)C2)cc1 was read as POLK inh 5%[60.1 µM].
`CCOC(=O)C1CCCN(c2nc3c(S(=O)(=O)c4ccc(Br)cc4)nnn3c3ccsc23)C1` (stereo unspecified) gave FEN1 inhibitor 10%, Pol beta inh 1%, POLK inh 4%, POLH inh 13% and Pol iota inh 4%.
Screening CCc1nnc(N/N=C/c2ccc(-c3ccc([N+](=O)[O-])cc3)o2)n1N returned FEN1 inhibitor -23%, WRN inhibitor -9%[11.6 µM], Pol beta inh -26%, POLK inh -4%, POLH inh -21% and Pol iota inh 32µM*.
Cc1ccc(C(=O)CSc2nccn2-c2ccccc2)cc1 was read as FEN1 inhibitor -9%, WRN inhibitor -6%, Pol beta inh 56µM*, POLK inh -7%, POLH inh -16% and Pol iota inh -6%.
Screening CCOC(=O)c1c(C)c(C(=O)NCCc2ccc(OC)cc2)c(C)n1C returned FEN1 inhibitor -5%, Pol beta inh 29%, POLK inh 9%, POLH inh -15% and Pol iota inh 21%.
Screening COc1ccc(/C=N/NC(=O)c2ccc(Br)cc2)cc1Cn1cc(Cl)cn1 returned FEN1 inhibitor -3%, WRN inhibitor inconclusive, Pol beta inh inconclusive, POLK inh -11%, POLH inh inconclusive and Pol iota inh 50µM*.
For CNS(=O)(=O)c1cccc(C(=O)OCC(=O)c2ccc[nH]2)c1 the results were FEN1 inhibitor 10%, WRN inhibitor -33%, POLK inh -42%, POLH inh 45µM* and Pol iota inh 40µM*.
`CC1CCc2c(cc(-c3ccccc3)n2-c2ccc(C(=O)NC(C)C)cc2)C1` (stereo unspecified) gave FEN1 inhibitor -1%, Pol beta inh 0%, POLK inh 9%, POLH inh -16% and Pol iota inh inconclusive.
`CC(C)(C)OC(=O)N1CCN(/[N+]([O-])=N/Oc2ccc([N+](=O)[O-])cc2[N+](=O)[O-])CC1` gave FEN1 inhibitor inconclusive, POLK inh -15% and Pol iota inh 29%.
Screening COc1ccc(OCC(=O)NC2CC(=O)N(c3cccc(OC)c3)C2)cc1 (stereo unspecified) returned FEN1 inhibitor 17%, Pol beta inh -2%, POLK inh -5%[60.1 µM], POLH inh -6% and Pol iota inh 1%.
CCOC(=O)c1c(NC(=O)c2cc(-c3ccccc3)on2)sc2c1CCCC2 was read as FEN1 inhibitor 2%, Pol beta inh 8%, POLK inh -8%[60.1 µM], POLH inh -10% and Pol iota inh 25%.
Screening O=C(O)C1CCCC1 returned FEN1 inhibitor inconclusive, POLK inh 28µM* and Pol iota inh inconclusive.
Cc1oc2ccc(O)c(CN3CCOCC3)c2c1C(=O)Nc1ccc(C(C)C)cc1 was read as FEN1 inhibitor 7%, Pol beta inh 1%, POLK inh 7%, POLH inh -22% and Pol iota inh 69%.
`Nc1nonc1-c1nc2ccccc2n1CC(=O)Nc1cccc(Cl)c1Cl` gave FEN1 inhibitor 10%, Pol beta inh 4%, POLK inh -12%, POLH inh -12% and Pol iota inh 107%.
For COC(=O)c1ccc(NC(=O)c2ccccc2OCC(=O)Nc2ccc(Br)cc2)cc1 the results were FEN1 inhibitor 7%, POLK inh 7% and Pol iota inh -3%.
COc1ccc(C(=O)Nc2nnc(CC(=O)N/N=C/c3ccc(O)cc3O)s2)cc1 was read as Pol beta inh 5µM*.
For COc1ccc(/C=N/N2C(C)CCCC2C)cc1O (stereo unspecified) the results were FEN1 inhibitor 5%, WRN inhibitor 2%, Pol beta inh 41%, POLK inh -7%, POLH inh -3% and Pol iota inh 140%.
`C[C@H](NC(=O)C1CC(=O)N(c2ccc3c(c2)OCO3)C1)C(=O)NC1CCCC1` (stereo partly specified) gave FEN1 inhibitor 20%, WRN inhibitor 2%, Pol beta inh 23%, POLK inh -2%, POLH inh -14% and Pol iota inh 50%.
